The source made the active and inactive calls. Unless noted, the rule behind the calls is not given here.
Tests used:
[1] = system: XIP peptide (Xip251-270) binding; test: XIP fragment 251-270 binding compounds – biochemical, small-molecule microarray, fluorescence 635/667 nm, 0.1 µg/mL protein, primary screen (AID 1182); details: fluorescent protein binding, 635 nm, higher = more signal, called active from +8 up or from −8 down
XIP peptide (Xip251-270) = test: compounds binding XIP fragment 251-270 – biochemical, small-molecule microarray, fluorescence 635/667 nm, 0.5 µg/mL protein, primary screen (AID 1183); details: fluorescence 635 nm, higher = more signal
[2] = blood-stage malaria parasite viability loss – strain 3D7, DAPI fluorescence, 100 nL, primary screen (AID 1184);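 note: parasites grown inside human red blood cells in medium with human serum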; details: P. falciparum 3D7 growth, 3 d, higher = more signal
[3] = target: Homeobox protein Hox-A13 (Mus musculus) (UniProt Q62424); test: disruptors of Hoxa13 oligonucleotide interaction – biochemical, fluorescence polarization, labeled oligonucleotide, primary screen (AID 1185); details: Hoxa13:DNA binding, 15 min, higher = more signal, called active from +8 up or from −8 down
[4] = blockers of DNA damage checkpoint Chk1 activation – imaging, HeLa, hydroxyurea, phospho-Chk1 antibody, percent positive cells, primary screen (AID 1186); details: hydroxyurea-induced phospho-Chk1 immunofluorescence imaging, higher = more signal
[5] = blockers of DNA damage checkpoint Chk1 activation – imaging, HeLa, hydroxyurea, phospho-Chk1 nuclear intensity, primary screen (AID 1187); details: hydroxyurea-induced phospho-Chk1 immunofluorescence imaging, higher = more signal

Homeobox protein Hox-A13 (Mus musculus), sequence (Q62424 whole entry, looked up): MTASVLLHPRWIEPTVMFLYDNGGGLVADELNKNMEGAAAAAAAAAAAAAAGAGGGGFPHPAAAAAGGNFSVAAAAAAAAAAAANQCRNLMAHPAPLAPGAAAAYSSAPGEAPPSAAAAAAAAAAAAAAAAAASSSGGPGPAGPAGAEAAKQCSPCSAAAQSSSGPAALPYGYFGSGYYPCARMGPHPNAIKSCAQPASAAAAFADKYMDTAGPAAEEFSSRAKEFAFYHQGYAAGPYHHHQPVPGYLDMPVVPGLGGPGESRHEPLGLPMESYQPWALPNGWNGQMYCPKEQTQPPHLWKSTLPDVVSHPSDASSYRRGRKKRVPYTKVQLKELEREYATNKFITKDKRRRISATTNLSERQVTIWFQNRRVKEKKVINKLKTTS

| SMILES | composite z-score [1] | composite z-score (XIP peptide (Xip251-270)) | z-score [2] | z-score [3] | z-score [4] | z-score [5] |
| --- | --- | --- | --- | --- | --- | --- |
| COCCOC(=O)N1C(=O)[C@@]2(c3cc(C#CC4(O)CCCCCC4)ccc31)[C@H](C(=O)Nc1nc3ccccc3s1)[C@H]1C(=O)O[C@H](c3ccccc3)[C@H](c3ccccc3)N1[C@@H]2c1ccc(OCCO)cc1 | -0.148 (inactive) | 0.712 | -1.71 | 0.447 (inactive) | -0.086 (inactive) | -0.0454 (inactive) |
| COC(=O)C(CC#Cc1ccc2c(c1)[C@]1(C(=O)N2)[C@H](c2ccccc2OCCO)N2[C@H](c3ccccc3)[C@H](c3ccccc3)OC(=O)[C@H]2[C@@H]1C(=O)O)C(=O)OC | 0.117 (inactive) | 0.791 | 0.386 | -5.57 (inactive) | 0.0449 (inactive) | 0.426 (inactive) |
| C=C(/C(=C/C[C@H](OC(C)=O)c1ccc(OCCO)cc1)c1cc(C(=O)OC)ccc1OC)C(C)C | 0.537 (inactive) | 0.808 | -2.9 | -3.69 (inactive) | 0.418 (inactive) | 1.29 (inactive) |
| CCCC[C@@H]1C[C@H]1[C@@H](NC(=O)c1cccnc1)c1ccc(Cl)cc1 | -1.19 (inactive) | -1.83 | -0.577 | 1.33 (inactive) | -0.308 (inactive) | -0.437 (inactive) |
| O[C@@H](Cc1ccccc1)[C@@H](/C=C/C1CC1)NCc1cccc(Cl)c1 | -0.58 (inactive) | -0.134 | -1.44 | 0.306 (inactive) | -0.303 (inactive) | -0.682 (inactive) |
| CS(=O)(=O)CCOC(=O)C1=CC(CCCO)=CC(c2ccc(CN3CCCC3)cc2)N(Cc2cccc(OC(F)(F)F)c2)C=C1C(=O)OCCS(C)(=O)=O (stereo not given) | 0.211 (inactive) | 0.584 | -2.79 | -1.82 (inactive) | 0.157 (inactive) | 1.28 (inactive) |
| C=CC[C@]1(C(N)=O)COC(c2ccc(OCCCO)cc2)=N1 | -0.539 (inactive) | -0.0487 | 0.668 | -0.063 (inactive) | -0.551 (inactive) | -0.351 (inactive) |
| COc1ccc([C@H]2OC[C@@H]3CCC(=O)N32)cc1 | 0.467 (inactive) | 0.394 | 0.401 | 0.119 (inactive) | -0.208 (inactive) | -0.183 (inactive) |
| COc1ccc(CCNC(=O)[C@@]2(c3ccc([N+](=O)[O-])cc3)CC(=O)N(CC34CC5CC(CC(C5)C3)C4)[C@@H]2c2ccc(CO)cc2I)cc1 | 0.417 (inactive) | 0.723 | -1.46 | -0.814 (inactive) | -0.155 (inactive) | 0.022 (inactive) |
| CCCCN1CC=CC23O[C@@H]4/C=C\CCCOC(=O)C4[C@H]2C(=O)N(CCCO)[C@@H]3C1=O (stereo not given in full) | 1.48 (inactive) | 0.737 | 0.651 | -5.29 (inactive) | 0.267 (inactive) | 0.576 (inactive) |
| O=C(NC1CC1)[C@@H]1c2ccccc2C(=O)N(Cc2cc(F)cc(C(F)(F)F)c2)[C@H]1c1ccc(CO)cc1 | -0.414 (inactive) | 0.716 | -0.247 | -3.5 (inactive) | 0.135 (inactive) | -0.0928 (inactive) |
| C=CCOC(=O)[C@H]1[C@@H]2C(=O)O[C@@H](c3ccccc3)[C@@H](c3ccccc3)N2[C@@H](c2ccc(OCCOC(=O)[C@H]3C[C@H]4C(=O)N[C@@H](CCCCN(C)C)C(=O)N4[C@H]3c3cccc(OCCO)c3)cc2)[C@]12C(=O)Nc1ccc(I)cc12 | 0.718 (inactive) | 0.634 | -0.355 | 5.48 (inactive) | -0.187 (inactive) | 0.0593 (inactive) |
| COC(=O)[C@@]1(CCC(=O)OC(C)(C)C)N=C(c2ccc(OCCCO)cc2)O[C@H]1c1ccccc1 | 0.485 (inactive) | 0.732 | -2.43 | -4.58 (inactive) | -0.17 (inactive) | 0.284 (inactive) |
| O=C1N(CCS(=O)(=O)c2ccccc2)c2ccccc2[C@@H]2OC(c3ccc(OCCCO)cc3)=N[C@]12Cc1ccccc1 | 0.395 (inactive) | 0.639 | -2.17 | -1.41 (inactive) | -0.522 (inactive) | -0.825 (inactive) |
| O=C1OCCC=C[C@H]2OC34C=CCN(Cn5nnc6ccccc65)C(=O)[C@H]3N(CCO)C(=O)[C@@H]4C12 (stereo not given in full) | -0.681 (inactive) | -0.552 | -0.288 | -2.78 (inactive) | -0.943 (inactive) | -1.01 (inactive) |
| COCCOC(=O)N1C(=O)[C@@]2(c3ccccc31)[C@H](C(=O)N1CCCCCCC1)[C@H]1C(=O)O[C@H](c3ccccc3)[C@H](c3ccccc3)N1[C@@H]2c1ccc(OCCO)cc1 | 6.55 (inactive) | 0.992 | -2.03 | -15.8 (active) | -0.261 (inactive) | -0.268 (inactive) |
| C=C(CCCC)/C(=C/C[C@H](OC(=O)c1ccncc1)c1ccc(OCCO)cc1)c1cc(C(=O)OC)ccc1OC | -0.235 (inactive) | -0.132 | -3.09 | -2.79 (inactive) | -1.01 (inactive) | -0.504 (inactive) |
| O=C1C2C=CC(C(O)COCc3ccccc3)N(Nc3ccc([N+](=O)[O-])cc3)C2C(=O)N1c1ccccc1 (stereo not given) | -0.183 (inactive) | -0.006 | -1.2 | -3.13 (inactive) | 0.0045 (inactive) | 0.54 (inactive) |

| SMILES | composite z-score [1] | composite z-score (XIP peptide (Xip251-270)) | z-score [2] | z-score [3] | z-score [4] | z-score [5] |
| --- | --- | --- | --- | --- | --- | --- |
| C=CCN(Cc1ccccc1)C(=O)C(c1cccs1)N(C(=O)/C=C\C(=O)O)c1ccc(CCOCCO)cc1 (stereo not given) | -0.524 (inactive) | 0.625 | 0.155 | 0.12 (inactive) | -1.25 (inactive) | -0.565 (inactive) |
| C#CCOc1ccc(C[C@@H](C(=O)OC)N(CC#C)[C@@H](/C=C/C2CC2)[C@H](O)Cc2ccccc2)cc1 | -0.365 (inactive) | -0.119 | -1.21 | -3.88 (inactive) | -0.146 (inactive) | -0.432 (inactive) |
| CC1CC/C=C\[C@H]2OC34C=CCN(Cc5ccccc5)C(=O)[C@H]3N(C(C)CO)C(=O)[C@@H]4C2C(=O)O1 (stereo not given in full) | -0.49 (inactive) | 0.0057 | -0.562 | -5.87 (inactive) | -0.682 (inactive) | -0.602 (inactive) |
| C=CCN1C(=O)[C@]2(O[C@H](CCO)[C@@H]([Si](C)(C)c3ccc(OC)cc3)[C@@H]2C)c2cc(N(C=O)c3ccccc3)ccc21 | 1.94 (inactive) | 0.749 | -2.52 | -3.67 (inactive) | -1.11 (inactive) | -0.984 (inactive) |
| CC(C)=CCCC(C)=CC(O)C1C=CC2C(=O)N(c3ccccc3)C(=O)C2N1Nc1ccc(C(C)C)cc1 (stereo not given) | 0.365 (inactive) | 0.305 | -0.25 | -2.82 (inactive) | 0.342 (inactive) | 0.0288 (inactive) |
| CS(=O)(=O)CCOC(=O)C1=CC(CCCO)=CC(C2CC2)N(Cc2cc3c(cc2Br)OCO3)C=C1C(=O)OCCS(C)(=O)=O (stereo not given) | 0.389 (inactive) | -0.111 | -2.58 | -5.51 (inactive) | -1.19 (inactive) | -0.295 (inactive) |
| COC(=O)c1c2oc(c1C(=O)OC)C(=O)NC1(CCCCC1)c1cn(nn1)C[C@H](Cc1ccccc1)NC(=O)N[C@H](CO)CC2 | 0.064 (inactive) | -0.271 | 0.196 | -4.41 (inactive) | -0.0736 (inactive) | -0.183 (inactive) |
| CCOC(=O)C[C@H]1[C@H](OC(=O)c2ccc(C(=O)c3ccccc3)cc2)[C@@H](NC(=O)c2ccccc2)c2cc(OCCCO)ccc2N1C(=O)c1ccccc1 | -0.492 (inactive) | 0.59 | -0.263 | -1.19 (inactive) | 0.743 (inactive) | 0.943 (inactive) |
| O=C1NC(=O)C2C1C=CC(C(O)C=Cc1ccc([N+](=O)[O-])cc1)N2Nc1ccc(Cl)cc1Cl (stereo not given) | 2.22 (inactive) | 0.692 | -0.143 | -5.55 (inactive) | 0.104 (inactive) | -0.171 (inactive) |
| COc1cc(CO)cc(I)c1O[C@H]1C=C(C(=O)NCCO)C[C@@H](N(C(=O)c2cc3ccccc3oc2=O)C2CCCCCC2)[C@@H]1O | -0.207 (inactive) | 0.466 | -1.8 | -7.6 (inactive) | 0.21 (inactive) | 0.722 (inactive) |
| COC(=O)[C@@]1(Cc2ccccc2)[C@H]2c3cc(C(=O)N4CCCC4)n(Cc4ccc(O)c(OC)c4)c3C[C@H]2CN1C(=O)c1ccccc1 | 0.469 (inactive) | -0.333 | -1.32 | -4.6 (inactive) | 1.13 (inactive) | 0.678 (inactive) |
| O=C1[C@H]2C=C(Br)[C@H](C[C@@H]2OCCCCCCO)[C@@]12CO2 | -0.358 (inactive) | -0.777 | -0.355 | -1.84 (inactive) | 0.73 (inactive) | 0.231 (inactive) |
| CN1CCC(CCCO)=CC1c1cccs1 (stereo not given) | 0.912 (inactive) | -1 | 0.896 | -4.21 (inactive) | 1.02 (inactive) | 0.692 (inactive) |
| COCC(=C=CC[C@H](O)c1ccccc1OCCO)CCO | 2.87 (inactive) | -0.501 | -0.549 | -2.98 (inactive) | 0.387 (inactive) | -0.186 (inactive) |
| C=C(CCCC)/C(=C/C[C@H](OC(C)=O)c1ccc(OCCO)cc1)c1cnc2ccccc2c1 | 0.578 (inactive) | 0.741 | -2.93 | -4.14 (inactive) | 0.212 (inactive) | -0.34 (inactive) |
| COCCOC(=O)N1C(=O)[C@@]2(c3cc(C#CC4(O)CCCCCC4)ccc31)[C@H](c1ccccc1OCCO)N1[C@H](c3ccccc3)[C@H](c3ccccc3)OC(=O)[C@H]1[C@@H]2C(=O)N1CCc2cc(OC)c(OC)cc2C1 | 0.164 (inactive) | 0.741 | -1.89 | -0.494 (inactive) | -0.149 (inactive) | 0.27 (inactive) |
| CC(=CC1CCCCC1)[C@@H](NC(=O)c1cccnc1)c1ccc(-c2ccccc2)cc1 | -0.486 (inactive) | -0.434 | -0.412 | -0.427 (inactive) | 1.6 (inactive) | -0.72 (inactive) |
